The source made the active and inactive calls.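 The calls were made as follows, unless noted: active = visually confirmed hit in the image check and inhibition above 20%; inconclusive = visually confirmed hit but inhibition not above 20%; inactive = no visual hit in the image check.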

Assay [1] in a line: inhibitors of TNFa-induced NFkB p65 translocation, primary screen, imaging, HUVEC, MLSMR starter and 10KST1 sets (AID 438;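 active = inhibition above 20% together with a positive visual image hit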;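 also: compound added about 3h40 before a 20 min TNFalpha stimulation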;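 as to inhibition: signal is the nuclear over cytoplasmic p65 intensity ratio per well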). Conditions: HUVEC TNFa-induced p65 nuclear translocation; cell count: measured here: nuclei count (cytotoxicity indicator), at 2.08 µM; inhibition: at 2 µM, stronger effect = higher value, 0% TNFa-plus-vehicle, 100% no-TNFa wells.
Assay [2] can be described thus: reduction of polyQ htt aggregates in cells – imaging, exon1htt(103Q)mCFP cells, high-content imaging, primary screen (AID 483;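 active = visual image review flags a hit and inhibition of aggregation exceeds 20%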;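 also: compound exposure lasted 3 days before fixation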;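 as to nuclei count: percent of the per-plate median nuclei count of sample wells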). Particulars: exon1htt(103Q)mCFP cell line, aggregate imaging, at 2 µM; inhibition of aggregation: stronger effect = higher value; nuclei count: measured here: cell count, toxicity.
A short description of assay [3]: endothelial E-selectin expression blockers – imaging, HUVEC, immunofluorescence, MLSMR starter and 10KST1 sets, primary screen (AID 487).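 As to inhibition: signal is fraction of cell area covered by stained E-selectin grains.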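 As to nuclei count: 100% = median nuclei count of all wells on the same plate.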 Conditions: HUVEC TNFalpha-induced E-selectin immunofluorescence imaging, at 2 µM; inhibition: stronger effect = higher value; nuclei count: measured here: cell number, toxicity.
The target in assay [4] is Voltage-gated potassium channel subunit beta-2 (Rattus norvegicus) (UniProt P62483). The assay is described as follows: inhibitors of rat Kvbeta2 reductase activity – biochemical, NADPH fluorescence, primary screen (AID 622;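 active = fluorescence slope higher than the sample average by over 3 SD, cut at about -0.22 in these data, passing the limit was not always enough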;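 also: slope of raw intensity against log time taken from 70 to 1610 s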). Conditions: recombinant KvBeta, 4-cyanobenzaldehyde reduction, at 10 µM, stronger effect = higher value.
Sequence of Voltage-gated potassium channel subunit beta-2 (Rattus norvegicus) (P62483 whole entry, looked up): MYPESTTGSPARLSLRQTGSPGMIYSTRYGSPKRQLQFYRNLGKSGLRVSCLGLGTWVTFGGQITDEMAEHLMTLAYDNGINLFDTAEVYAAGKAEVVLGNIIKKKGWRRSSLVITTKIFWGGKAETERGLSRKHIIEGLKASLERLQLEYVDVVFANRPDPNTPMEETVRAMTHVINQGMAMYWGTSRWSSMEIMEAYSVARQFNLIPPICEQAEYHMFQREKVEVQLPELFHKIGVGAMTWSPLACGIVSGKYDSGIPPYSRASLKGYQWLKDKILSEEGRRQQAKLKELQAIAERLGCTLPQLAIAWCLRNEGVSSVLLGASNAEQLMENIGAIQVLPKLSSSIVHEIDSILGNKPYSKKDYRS
For assay [5] the target is unchanged. The assay is described as follows: enhancers of rat Kvbeta2 NADPH turnover – biochemical, NADPH fluorescence, primary screen (AID 623;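 active = NADPH fluorescence slope more negative than the mean of all samples by about 3 SD, 99.7% confidence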;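 also: fluorescence intensity change per second fitted from 20 to 320 s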). Particulars: Recombinant KvBeta, NADPH fluorescence decrease slope, 10 min; at 10 µM; stronger effect = lower value.
Assay [6] has as its target Alpha-2C adrenergic receptor (Homo sapiens) (UniProt P18825). Nature of the assay: compounds altering alpha2C-coupled GIRK flux – cell-based, HEK293 alpha2C/GIRK1/2, thallium flux, primary screen (AID 624;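 active = fluorescence slope after compound addition differing from the mean of all screened samples at 99.7% confidence, in either direction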;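 also: slope of fluorescence ratio to pre-addition baseline per second over 15 to 24 s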). Particulars: thallium flux BTC fluorescence, at 10 µM, actives lie on both sides.
Assay [7] can be described thus: blockers of RIG-like receptor reporter activation – cell-based, Sendai virus stimulus, luciferase, 10K MLSCN set, TLR/RLR signaling modifier project, primary screen (AID 602276;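 active = inhibition at or above 50% at 10 µM; inactive = inhibition below 50%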;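 also: firefly luciferase from ISG56 promoter only with Renilla not read in this screen; 0% = Sendai virus plus DMSO and 100% = medium plus DMSO without virus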). Particulars: HEK293 RL24 IRF3 luciferase reporter, at 10 µM, stronger effect = higher value. (In a reporter assay the amount or activity of a reporter protein is the signal.)
Assay [8] in a line: TLR3 IRF3 reporter activation blockers – cell-based, poly I:C stimulus, luciferase, 10K MLSCN set, primary screen (AID 602277;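 active = inhibition of the reporter signal at or above 50%; inactive = inhibition below 50%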). Particulars: HEK293-TLR3 RL24 IRF3 luciferase reporter, at 10 µM, stronger effect = higher value.

Sequence of Alpha-2C adrenergic receptor (Homo sapiens) (P18825 whole entry, looked up): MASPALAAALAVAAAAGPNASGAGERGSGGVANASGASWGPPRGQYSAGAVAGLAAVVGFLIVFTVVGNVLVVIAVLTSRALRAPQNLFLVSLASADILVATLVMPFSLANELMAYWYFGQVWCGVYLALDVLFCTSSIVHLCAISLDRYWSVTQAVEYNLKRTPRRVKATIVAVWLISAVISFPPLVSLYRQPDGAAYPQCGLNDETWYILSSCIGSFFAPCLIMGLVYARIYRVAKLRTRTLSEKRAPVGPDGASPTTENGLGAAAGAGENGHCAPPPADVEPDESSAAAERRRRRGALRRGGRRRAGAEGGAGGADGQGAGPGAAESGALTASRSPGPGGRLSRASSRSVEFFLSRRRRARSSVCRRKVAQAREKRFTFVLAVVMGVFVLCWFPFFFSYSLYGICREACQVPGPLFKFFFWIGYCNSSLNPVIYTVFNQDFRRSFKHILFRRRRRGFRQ

In general, inhibition refers to the drop in the measured response relative to a control, in per cent. For `CCCSc1nnc2nc3c(nn12)c1ccccc1n3C`, in assay [1], the cell count was 572. Further, the inhibition in assay [1] is 4.4% (inactive); in assay [3], 5.3% (inactive); in assay [7], 5.91% (inactive); in assay [8], 27.8% (inactive). Also, the inhibition of aggregation in assay [2] is -6.3% (inactive). Also, the nuclei count in assay [2] came to 109%; in assay [3] it was 107%. Also, the fluorescence slope in assay [4] was -0.519 (inactive). Also, in assay [5], the NADPH fluorescence slope is -6.9e-05 (inactive). Also, the slope in assay [6] is 0.0026 (inactive).
`CCOc1cc(C2/C(=C(/O)c3ccc(OC(C)C)cc3)C(=O)C(=O)N2CCCOC)ccc1O` (centres undefined): the cell count in assay [1] is 714. Moreover, the inhibition was -7.5% (inactive) in assay [1], -120% (inactive) in assay [3], 12.7% (inactive) in assay [7] and 14.8% (inactive) in assay [8]. In addition, in assay [2], the inhibition of aggregation was -20.2% (inactive). Moreover, the nuclei count in assay [2] and in assay [3] was 111% each time. Further, the fluorescence slope in assay [4] is -0.513 (inactive). Further, the NADPH fluorescence slope in assay [5] is 2e-05 (inactive). Besides, the slope in assay [6] was 0.00381 (inactive).
Take `CCCc1cc(C(=O)Nc2ccccc2C(=O)OC)no1`: the cell count in assay [1] was determined as 864. For the same molecule, the inhibition was 5.5% (inactive) in assay [1], -50.4% (inactive) in assay [3], -14.6% (inactive) in assay [7] and -14.1% (inactive) in assay [8]. Also, the inhibition of aggregation in assay [2] is 4.8% (inactive). Besides, the nuclei count in assay [2] amounted to 92.4%; in assay [3], 111%. The fluorescence slope in assay [4] was -0.629 (inactive). In addition, the NADPH fluorescence slope in assay [5] was -3.3e-06 (inactive). Besides, in assay [6], the slope was 0.0059 (inactive).
Consider `O=S(=O)(NCc1ccccn1)c1ccc2c(c1)OCCO2`, for which, in assay [1], the cell count was 673. Further, the inhibition in assay [1] is 11.1% (inactive); in assay [3], -3.6% (inactive); in assay [7], 3.8% (inactive); in assay [8], 5.59% (inactive). The inhibition of aggregation in assay [2] was -27.1% (inactive). Further, the results for the nuclei count in assay [2] and in assay [3] were 99.3% and 102%, respectively. Further, the fluorescence slope in assay [4] is -0.354 (inactive). For the same molecule, in assay [5], the NADPH fluorescence slope is -8e-05 (inactive). In addition, the slope in assay [6] was 0.00513 (inactive).
Regarding `Cc1cc2c(c(=O)n1C)C(Cc1ccccc1)C(C#N)=C(N)O2` (centres undefined), the cell count in assay [1] is 620. In addition, the inhibition in assay [1] was -20.7% (inactive); in assay [3], -61.8% (inactive); in assay [7] it was 9.72% (inactive); in assay [8], 14.5% (inactive). Further, the inhibition of aggregation in assay [2] was 24.9% (inactive). Further, the values for the nuclei count in assay [2] and in assay [3] were 99.1% and 117%, respectively. Besides, the fluorescence slope in assay [4] was -0.322 (inactive). For the same molecule, the NADPH fluorescence slope in assay [5] is -3.8e-05 (inactive). Besides, the slope in assay [6] was 0.00445 (inactive).
In the case of `Cc1cccc(C)c1NC(=O)c1cc(S(=O)(=O)N2CCOCC2)ccc1F`, in assay [1], the cell count was determined as 341. Further, the inhibition is 10.3% (inactive) in assay [1], -213% (inactive) in assay [3], 11.2% (inactive) in assay [7] and 26.3% (inactive) in assay [8]. The inhibition of aggregation in assay [2] was -3.7% (inactive). For the same molecule, the nuclei count stood at 56.5% in assay [2] and 80.9% in assay [3]. Besides, in assay [4], the fluorescence slope is -0.302 (inactive). Further, the NADPH fluorescence slope in assay [5] was -1e-05 (inactive). Also, in assay [6], the slope is 0.00325 (inactive).
Take `CCC(C(=O)Nc1ccccc1C(=O)N1CCCC1)N1C(=O)c2ccccc2C1=O` (centres undefined): the cell count in assay [1] was found to be 623. The inhibition in assay [1] is 16.8% (inactive); in assay [3], -112% (inactive); in assay [7], 4.49% (inactive); in assay [8] it was 15.4% (inactive). The inhibition of aggregation in assay [2] is -16.8% (inactive). Also, the results for the nuclei count in assay [2] and in assay [3] were 109% and 112%, respectively. In addition, the fluorescence slope in assay [4] is -0.356 (inactive). In addition, the NADPH fluorescence slope in assay [5] was 9.2e-06 (inactive). Moreover, the slope in assay [6] is 0.0034 (inactive).
For `Cc1cc(=O)[nH]c(S/C=C/c2ccccc2)n1`, the cell count in assay [1] was 427. Also, the inhibition in assay [1] was -1.8% (inactive); in assay [3], 1.2% (inactive); in assay [7], -28.9% (inactive); in assay [8], -89.2% (inactive). The inhibition of aggregation in assay [2] is -8.6% (inactive). The nuclei count in assay [2] amounted to 103%; in assay [3], 80.7%. Besides, the fluorescence slope in assay [4] was -0.603 (inactive). Also, the NADPH fluorescence slope in assay [5] is -2e-05 (inactive). Further, the slope in assay [6] is 0.00593 (inactive).
In the case of `CCC(C)NC(=O)CS(=O)(=O)Cc1nc(-c2cccc(OC)c2)oc1C` (centres undefined), the cell count in assay [1] was determined as 638. Further, the inhibition in assay [1] is -1.3% (inactive); in assay [3], -44.8% (inactive); in assay [7], 9.35% (inactive); in assay [8], 4.33% (inactive). The inhibition of aggregation in assay [2] was -7.7% (inactive). Also, the nuclei count in assay [2] came out at 99.2%; in assay [3] it was 107%. For the same molecule, in assay [4], the fluorescence slope was -0.523 (inactive). In addition, the NADPH fluorescence slope in assay [5] was 2.7e-05 (inactive). In addition, in assay [6], the slope was 0.00702 (inactive).
Turning to `Cn1c(=O)cc(OCCCC(=O)N2CCCCC2)c2ccccc21`, the cell count in assay [1] was 372. Besides, the inhibition is 8.3% (inactive) in assay [1], -22.3% (inactive) in assay [3], -4.34% (inactive) in assay [7] and 36.6% (inactive) in assay [8]. For the same molecule, the inhibition of aggregation in assay [2] is -21.8% (inactive). Moreover, the nuclei count in assay [2] came to 96.2%; in assay [3], 112%. The fluorescence slope in assay [4] is -0.578 (inactive). Also, in assay [5], the NADPH fluorescence slope was 1.8e-05 (inactive). In assay [6], the slope is 0.00683 (inactive).
For the molecule `CC1(C)CC(=O)CC(C)(C)N1OC(=O)c1ccccn1`, the cell count in assay [1] came out at 362. Also, the inhibition is 1% (inactive) in assay [1], -4.9% (inactive) in assay [3], -2.81% (inactive) in assay [7] and 25.3% (inactive) in assay [8]. Moreover, the inhibition of aggregation in assay [2] was -6.4% (inactive). In addition, the nuclei count in assay [2] came out at 97.7%; in assay [3], 102%. The fluorescence slope in assay [4] is -0.495 (inactive). The NADPH fluorescence slope in assay [5] is 2e-05 (inactive). The slope in assay [6] is 0.00619 (inactive).
Consider `C#CCSc1nnc(-c2ccccc2)c(=O)[nH]1`, for which, in assay [1], the cell count was 903. Moreover, the inhibition in assay [1] was -8.2% (inactive); in assay [3], -57.3% (inactive); in assay [7], -0.0999% (inactive); in assay [8], -4.88% (inactive). Besides, the inhibition of aggregation in assay [2] was 0.6% (inactive). The nuclei count turned out to be 127% in assay [2] and 109% in assay [3]. The fluorescence slope in assay [4] was -0.505 (inactive). In addition, the NADPH fluorescence slope in assay [5] was -4.9e-05 (inactive). In addition, in assay [6], the slope is 0.00603 (inactive).
With `COCC(C)NC(=O)CCS(=O)(=O)c1nc(-c2ccc(OC)cc2)cc(C(F)(F)F)n1` (centres undefined), the cell count in assay [1] worked out at 638. In addition, the inhibition in assay [1] is 7.9% (inactive); in assay [3], -37.9% (inactive); in assay [7], 17.7% (inactive); in assay [8], 1.39% (inactive). Moreover, the inhibition of aggregation in assay [2] is 2.6% (inactive). In addition, the nuclei count in assay [2] came to 96.3%; in assay [3] it was 192%. Also, in assay [4], the fluorescence slope is -0.323 (inactive). In assay [5], the NADPH fluorescence slope is -2.1e-05 (inactive). Further, the slope in assay [6] is 0.00386 (inactive).
Consider `Cc1cc(C)n(C(=O)CCCCCC(=O)n2nc(C)cc2C)n1`, for which the cell count in assay [1] worked out at 440. Further, the inhibition is 5.5% (inactive) in assay [1], -195% (inactive) in assay [3], 18.5% (inactive) in assay [7] and 26.3% (inactive) in assay [8]. Further, the inhibition of aggregation in assay [2] was 1.5% (inactive). The nuclei count in assay [2] and in assay [3] was 116% in each case. Moreover, the fluorescence slope in assay [4] was -0.524 (inactive). Also, in assay [5], the NADPH fluorescence slope is 8.7e-06 (inactive). The slope in assay [6] was 0.0053 (inactive).

For the origin of these results see PubChem BioAssay.
